14 molecules from PubChem BioAssay (NCI) can be followed below.

This is part of a sample that, as a whole, favours compounds with a hit. Of some 83,000 tested, about 20% had one in any assay.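 Percent growth is the endpoint: 0 to 100 indicates growth inhibition (40 means 60% inhibition), 0 means no net growth, and negative values indicate cell death.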 Unmarked numbers belong to inactive results. Activity calls are given as the source filed them. How the source made its calls: active means growth percent below 10; inactive means the rest.

In the test the test system is OVCAR-8 ovarian. Briefly: NCI-60 one-dose screen, 48 h (100 = growth as untreated, 0 = no growth, -100 = all killed). The following applies: 10 µM unless noted.
As to `Cn1ccnc1C(=O)/C=C/c1ccc(NC(=O)Nc2ccc(Cl)cc2)cc1`, the growth is 81.9%. In the case of `C#Cc1nc(C2=C(C)/C(=N/OCc3ccccc3)CC2)cs1`, the growth was 21.2%. The figure for `COc1ccc(-n2c(SCC(=O)Nc3ccc(-c4nc5ccccc5[nH]4)cc3)nc3ccccc3c2=O)cc1` is 20.9%; for `COc1cc(OC)c(S(=O)(=O)NNC(=O)c2ccncc2)cc1C(=O)/C=C/c1ccc(C)cc1` it is 88.3%; for `COC(=O)C(C)NS(=O)(=O)/N=C1\NC(=O)NC1=C(Cl)Cl` (centres undefined) it is 100%. As to `COc1ccc(C(=O)/C=C/c2ccc(Oc3nc(NCCO)nc(N4CCOCC4)n3)c(OC)c2)cc1`, the growth is 69.6%. The figure for `NS(=O)(=O)c1cccc(Nc2nc(SCC(=O)c3ccc(Br)cc3)nc3ccccc23)c1` is 39.5%.

For `O=C(N/N=C/c1ccc([N+](=O)[O-])o1)c1[nH]c2ccc(Br)cc2c1-c1ccccc1`, the growth is -5.13% (active).

With `O=C(N/N=C/c1cccs1)c1[nH]c2ccc(Br)cc2c1-c1ccccc1`, the growth is 3.38% (active). For `COc1cc2cc(Oc3ccc(NC(=O)c4cccc(C(F)(F)F)c4)cc3)c(C)nc2cc1OCCN1CCCCC1` the value was 62.6%. On to `Cc1sc2c(c1C)c(=O)nc1c(-c3nc(-c4ccc(F)cc4)no3)n[nH]n12`, for which the growth was 104%. Regarding `N#Cc1nc(-c2ccccc2)oc1N1CC[C@@H](CO)C1`, the growth was 100%. The figure for `Cn1ccnc1C(=O)/C=C/c1ccc(NC(=O)Nc2ccc(F)cc2)cc1` is 15.8%; for `COc1ccc(NC2=C(Cl)C(=O)C(C)=C(C)C2=O)cc1OC` it is 97.5%.
